Measured values reported in PubChem BioAssay AID624296 (National Center for Advancing Translational Sciences (NCATS), 2012).
Out of some 350,000 compounds screened, about 9,900 (2.8%) were called active. Inconclusive results (about 15%) are left out. Calls come from the whole dose curve; as a rule, active = well fitted activation curve with a large enough effect; inconclusive = small, poorly fitted or top-dose-only effect; inactive = no such curve, though single readings can be large or run the other way. The entries come from a sample that favours actives as a whole.

assay: A quantitative high throughput screen for small molecules that induce DNA re-replication in MCF 10a normal breast cells.; note: nearly all actives have a fitted effect of over 50% in size; for activity, positive = re-replication: % of control where 0% means no effect; settings: MCF 10A DNA re-replication, Hoechst nuclear intensity, 48 h; series mostly up to 46.1 µM; activity, positive = re-replication: at the top concentration
Potency is the fitted concentration of half-maximal effect.

| SMILES | activity, positive = re-replication | Potency |
| --- | --- | --- |
| CCNc1nc(-c2cc3ccccc3o2)cs1 | 12.7% (inactive) |  |
| CN(C(=O)Cn1nnc(-c2ccc(F)cc2)n1)C1CCS(=O)(=O)C1 (centres undefined) | 10.4% (inactive) |  |
| Cc1cc(-c2cccs2)nc(-n2cccc2)n1 | -0.327% (inactive) |  |
| Cc1nc(N)nc(Cl)c1CCC1OCCO1 | -13.3% (inactive) |  |
| COc1ccc(/C(C)=N/NC(=O)CCC(=O)Nc2ccc(Cl)cc2Cl)c(OC)c1 | -1.1% (inactive) |  |
| O=C(NCCCN1CCOCC1)c1ccc2c(c1)N(Cc1cccc(F)c1)C(=O)c1ccccc1S2 | -2.53% (inactive) |  |
| O=c1oc2ccccc2c(=O)c2ccccc12 | -30.5% (inactive) |  |
| O=C(Nc1ccc(C(F)(F)F)cc1)c1cccc(-n2cnnn2)c1 | -0.9% (inactive) |  |
| Cc1ccnc(NC(=O)c2ccco2)n1 | 6.36% (inactive) |  |
| COc1ccccc1C(=O)NCC(=O)OCC(=O)Nc1nnc(-c2ccccc2)o1 | -0.4% (inactive) |  |
| CCOc1c(OC)cccc1C(=O)NCC1(c2ccccc2)CCCC1 |  | 20.6 µM (active) |
| O=c1oc2cc(O)ccc2cc1-c1ccc(F)cc1 |  | 14.6 µM (active) |
| O=C1CSC(=S)N1c1ccc(O)cc1 |  | 16.4 µM (active) |
| O=C(NCC1(N2CCCCC2)CCCCC1)c1cccc(S(=O)(=O)Nc2ccccc2Cl)c1 | 17.7% (inactive) |  |
| CSc1ccc(/C=N\NC(=O)COc2ccc(Cl)cc2Br)cc1 |  | 13 µM (active) |
| CNC[C@H]1Oc2c(NC(=O)C3CCCCC3)cccc2C(=O)N([C@H](C)CO)C[C@@H]1C | -2.79% (inactive) |  |
| O=C(COC(=O)c1cccnc1Cl)NC12CC3CC(CC(C3)C1)C2 | 9.09% (inactive) |  |
| Cc1ccc(-n2c(O)c(C=Nc3ccc(S(=O)(=O)Nc4ncccn4)cc3)c3ccccc3c2=O)cc1C | -2.8% (inactive) |  |
| CC(C)(C)c1cnnn1-c1ccc([N+](=O)[O-])cc1 | 17% (inactive) |  |
| C/C(=C\c1ccccc1)C1NC(=O)c2c(sc3c2CCCC3)N1 (centres undefined) |  | 20.6 µM (active) |
| O=C(Nc1ccccc1N1CCCC1)c1ccc2ccccc2c1 | -0.122% (inactive) |  |
| Cc1onc(-c2ccccc2Cl)c1C(=O)OCc1nnc(-c2ccccc2)o1 | 3.73% (inactive) |  |
| Cc1ccc(C)c(S(=O)(=O)N(C)c2ccc(OC(=O)C3CCN(C(=O)c4ccc(F)cc4)CC3)cc2)c1 | 4.81% (inactive) |  |
| Cc1sc2ncnc(N3CCC(C(=O)Nc4ccc(F)cc4Cl)CC3)c2c1C | 8.78% (inactive) |  |
| COc1cccc(C=CC(=O)C=CC=Cc2ccccc2)c1 |  | 16.4 µM (active) |

| SMILES | activity, positive = re-replication | Potency |
| --- | --- | --- |
| CCc1[nH]nc(C(=O)N2CCCC(CO)(Cc3ccc(F)cc3F)C2)c1C (centres undefined) | 2.62% (inactive) |  |
| Cc1cc(Cl)ccc1OCCCC(=O)NCc1ccncc1 | 2.15% (inactive) |  |
| Cc1cc(C)n(-c2nnc(N3CCN(c4ccccc4)CC3)nn2)n1 | 1.27% (inactive) |  |
| FC(F)(F)c1cc(-c2cccs2)nc(NCc2ccco2)n1 | 13.3% (inactive) |  |
| COC(=O)c1ccc(C)c(NC(=O)Cn2c(C)csc2=O)c1 | -4.44% (inactive) |  |
| Cn1c(N)c(C(=O)COC(=O)COc2ccc(Cl)cc2)c(=O)n(C)c1=O | -4.1% (inactive) |  |
| O=C(CN1C(=O)NC(Cc2c[nH]c3ccccc23)C1=O)Nc1ccccc1C(F)(F)F (centres undefined) | 3.41% (inactive) |  |
| CN(c1cccc(NC(=O)Nc2ccc(Cl)cc2)c1)S(C)(=O)=O |  | 13 µM (active) |
| CCCN(CC1CC1)C(=O)COC(=O)c1ccc(C)cc1O | 5.42% (inactive) |  |
| Cc1ccc(C(=O)NCC(c2cccs2)N(C)C)cc1S(=O)(=O)N1CCOCC1 (centres undefined) | 26.2% (inactive) |  |
| O=C(COC(=O)COc1ccccc1F)Nc1cccc(S(=O)(=O)N2CCCCC2)c1 | -4.89% (inactive) |  |
| Cc1c(Cl)cnc(NC(=O)COC(=O)C2CCCC2)c1Cl | -0.757% (inactive) |  |
| CC(C)c1nccn1S(=O)(=O)c1cc([N+](=O)[O-])ccc1Cl | -7.05% (inactive) |  |
| CCCCN1CC(CO)Oc2cccc(F)c2S1(=O)=O (centres undefined) | -9.57% (inactive) |  |
| Cc1cccc(NC(=O)c2cc([N+](=O)[O-])ccc2N2CCN(C)CC2)c1 | 7.05% (inactive) |  |
| NC(=O)c1c(NC(=O)c2ccccc2)sc2c1CCCC2 |  | 18.4 µM (active) |
| CCOC(=O)c1cnc(-n2nc(C)cc2C)nc1Nc1cccc(C(C)=O)c1 | 0.919% (inactive) |  |
| Cc1nnc(N/N=C/c2cccs2)[nH]c1=O | -2.78% (inactive) |  |
| O=C(O)c1ccc(N/N=C/c2ccc3ncccc3c2)cc1 | -0.921% (inactive) |  |
| O=c1ccn([C@@H]2O[C@H](CNS(=O)(=O)c3cc4ccccc4s3)[C@@H](O)[C@H]2O)c(=O)[nH]1 | -3.12% (inactive) |  |
| O=c1c2ccccc2nc2n1C1(CCCCC1)Cc1ccccc1-2 |  | 18.4 µM (active) |
| CCN(/N=C/c1ccc(N(C)C)cc1)c1nc2ccccc2[nH]1 |  | 5.8 µM (active) |
| CC(C)N(Cc1nnc(-c2ccccc2Br)o1)C(=O)c1cc(Cl)nc2ccccc12 | -0.578% (inactive) |  |
| Cn1ccc(NC(=O)Nc2ccc(Cl)cc2)n1 | -29.8% (inactive) |  |
